Results reported in PubChem BioAssay AID720597 (Broad Institute, 2013).
Potency and affinity values are given separately. Calls of active or inactive are those of the source.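 How the source made its calls: active means fitted half-maximal dose no more than twice the top valid tested dose, for compounds that lower signal; inconclusive means fit invalid, or curve flat with activity between -70 and -30; inactive means potency past limit, curve flat within ±30, or signal increasing.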

target: NAD-dependent protein deacylase sirtuin-5, mitochondrial (Homo sapiens) (UniProt Q9NXA8); experiment: blockers of sirtuin-5 peptide desuccinylation – biochemical, fluorescence imaging, cherry-pick, set 6, dose response (AID 720597); details: Purified SirT5, succinyl-peptide-AMC/trypsin fluorescence; series mostly up to 15 µM;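 further: lower AMC signal can also come from blocking the trypsin step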
Sequence (Q9NXA8 whole entry, looked up): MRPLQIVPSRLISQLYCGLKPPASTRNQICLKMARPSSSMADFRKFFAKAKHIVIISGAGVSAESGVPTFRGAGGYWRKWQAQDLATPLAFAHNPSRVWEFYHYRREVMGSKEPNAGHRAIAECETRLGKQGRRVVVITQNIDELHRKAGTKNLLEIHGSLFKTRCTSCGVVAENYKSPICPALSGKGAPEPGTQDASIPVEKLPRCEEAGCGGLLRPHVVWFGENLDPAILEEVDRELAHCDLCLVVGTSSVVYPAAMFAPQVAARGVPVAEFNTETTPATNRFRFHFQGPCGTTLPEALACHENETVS

outcome, inactive:
CC1c2nc3ccccc3n2C(CC(=O)NCc2ccc(Cl)cc2)C(=O)N1Cc1ccccc1 (configuration not stated)
COc1ccc(S(=O)(=O)Nc2ccc3c(c2)CC(=O)N([C@H](C)CO)C[C@H](C)[C@@H](CN(C)CC2CCCCC2)O3)cc1
C[C@H](CO)N1C[C@H](C)[C@H](CN(C)S(=O)(=O)c2ccccc2F)Oc2cc(C#Cc3cccc(F)c3)ccc2S1(=O)=O
COc1ccc(S(=O)(=O)Nc2ccc3c(c2)CC(=O)N([C@@H](C)CO)C[C@@H](C)[C@H](CN(C)S(=O)(=O)c2ccc(C)cc2)O3)cc1
C[C@@H]1CN([C@@H](C)CO)C(=O)Cc2cc(NS(=O)(=O)c3ccc(Cl)cc3)ccc2O[C@@H]1CN(C)CC1CCCCC1
O=C(NCC[C@@H]1CC[C@H](NS(=O)(=O)c2cccc(F)c2)[C@H](CO)O1)C1CCOCC1
C[C@H]1CN([C@@H](C)CO)S(=O)(=O)c2ccc(C#CC3CC3)cc2O[C@@H]1CN(C)C(=O)Cc1ccncc1
COc1ccc(NC(=O)N(C)C[C@@H]2Oc3cc(C#CCC(C)C)ccc3S(=O)(=O)N([C@H](C)CO)C[C@@H]2C)cc1
COc1cccc(S(=O)(=O)N(C)C[C@H]2Oc3cc(C4=CCCC4)ccc3S(=O)(=O)N([C@@H](C)CO)C[C@@H]2C)c1
Cc1ccc(S(=O)(=O)N(C)C[C@H]2OCc3ccccc3-c3c(n(C)c4ccccc34)C(=O)N([C@H](C)CO)C[C@H]2C)cc1
O=C(NCC[C@@H]1CC[C@@H](NS(=O)(=O)c2cccc(F)c2)[C@H](CO)O1)C1CCOCC1
COc1cccc(NC(=O)N2CC(=O)N3[C@H](C2)[C@@H](c2ccc(C#CCC4CCCC4)cc2)[C@@H]3CO)c1
